PTEN del growth – suppresses growth of cells with PTEN deletion; 1.2% of 140,000 active; viability, % at 10 µM; HCT116 PTEN-null viability, CellTiter-Glo, 60 h; hits give low values;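 active = viability at or below a set limit, 4 SD under the median of all tested compounds, cut at about 3.7% in these data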;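 also: PTEN knockout HCT116 line with beta catenin targeted HCT116 as companion control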
INS promoter inh – TRM-6 insulin promoter activity inhibition; TRM-6 cells (human fetal islet line), insulin promoter-eGFP reporter, imaging; reporter expression induced with tamoxifen; inhibition, % at 2 µM; 0.9% of 130,000 active;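 active = inhibition above the mean plus 3 SD, with well images judged a real hit on visual review, cut at about 60% in these data, passing the limit was not always enough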
L major viab – reduces viability of Leishmania major promastigotes; resazurin fluorescence viability; inhibition, % at 10 µM; 9% of 200,000 active; in the data active = inhibition above about 50%;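 also: promastigotes grown with compound for 44 hours at 28 °C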
ROMK primary – modulators of human ROMK potassium channel; P48048; Tet-inducible ROMK, thallium flux fluorescence; actives lie on both sides; B-score at 10 µM; 2% of 130,000 active; AID 1918;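 active = signal ratio slope over the read window, or its plate-corrected B-score, at least 3 SD from the plate mean, either direction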;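 also: B-score of the F/F0 ratio slope over 7 to 12 s after thallium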
bCat KO growth – beta-catenin-lacking colon tumor cell growth suppression. AID 818. 1.5% of 140,000 active. HCT116 beta-catenin knockout viability, CellTiter-Glo, 60 h; hits give low values. viability, % at 10 µM;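 active = viability at or under a set limit, the compound median less 4 SD, cut at about 6% in these data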;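 also: 0% = Hyamine 1622 control at 20 µM and 100% = untreated cell control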
p97 ATPase inh – human p97 ATPase inhibition. P55072. recombinant p97 ATPase, Kinase-Glo ATP luminescence, 3 h. inhibition, % at 8 µM. 0.42% of 220,000 active; in the data active = inhibition above about 15%;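 also: 0% = DMSO vehicle and 100% = wells lacking enzyme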
Target sequence (P55072 whole entry, looked up): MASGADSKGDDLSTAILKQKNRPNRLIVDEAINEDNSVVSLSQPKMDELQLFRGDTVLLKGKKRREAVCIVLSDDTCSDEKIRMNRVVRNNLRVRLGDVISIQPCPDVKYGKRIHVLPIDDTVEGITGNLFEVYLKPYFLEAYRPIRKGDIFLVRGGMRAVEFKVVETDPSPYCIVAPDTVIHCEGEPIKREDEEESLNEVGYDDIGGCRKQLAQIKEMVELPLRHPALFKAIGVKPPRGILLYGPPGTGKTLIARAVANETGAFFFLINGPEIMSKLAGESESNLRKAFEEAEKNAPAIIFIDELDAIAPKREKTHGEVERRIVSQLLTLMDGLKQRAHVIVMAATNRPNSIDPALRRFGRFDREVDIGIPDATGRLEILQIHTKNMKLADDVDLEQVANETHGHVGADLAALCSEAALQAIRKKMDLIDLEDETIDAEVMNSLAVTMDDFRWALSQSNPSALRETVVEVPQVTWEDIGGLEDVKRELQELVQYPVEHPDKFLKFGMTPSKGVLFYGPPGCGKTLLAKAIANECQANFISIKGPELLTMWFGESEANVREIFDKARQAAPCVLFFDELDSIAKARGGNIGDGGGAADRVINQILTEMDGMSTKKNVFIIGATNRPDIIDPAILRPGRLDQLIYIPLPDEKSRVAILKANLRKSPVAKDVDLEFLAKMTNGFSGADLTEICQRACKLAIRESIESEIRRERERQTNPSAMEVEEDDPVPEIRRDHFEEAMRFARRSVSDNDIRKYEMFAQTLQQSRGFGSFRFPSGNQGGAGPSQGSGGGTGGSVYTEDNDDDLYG
Lmaj promast 1uM – inhibitors of Leishmania major promastigote growth, repeat at 1 uM. shares compounds with L major viab. L. major promastigote growth, resazurin fluorescence, 48 h. inhibition, % at 1 µM. 13% of 1,100 active;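 active = inhibition above about 50% in both repeat tests, limit read from the data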
p97 confirm – confirmation of human p97 ATPase inhibitors. shares compounds with p97 ATPase inh. inhibition, % at 8 µM. recombinant p97 ATPase, Kinase-Glo ATP luminescence. AID 1517. 44% of 760 active;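 active = percent inhibition of p97 ATPase above a set limit, the primary screen's mean plus 3 SD, cut at about 15% in these data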;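 also: 0% = DMSO wells and 100% = wells lacking p97 protein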
ROMK hit retest – human ROMK channel modulation, retest confirmation. shares compounds with ROMK primary. ROMK thallium flux, fluorescence ratio; hits give low values. normalized thallium flux (F/F0 slope) at 10 µM. 54% of 3,000 active. AID 1917;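 active = Flux at 10 µM at least 3 SD below or above vehicle control mean in one or both replicates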
The depositor's hits bear a star. An excerpt weighted towards active compounds, which were near 10% of everything screened.

What do the screens show for `O=C(CCn1c2c(c3ccccc31)CCCC2)NNC(=O)c1ccccc1[N+](=O)[O-]`?
PTEN del growth: 79; L major viab: -3; bCat KO growth: 84; p97 ATPase inh: -10

What do the screens show for `Cc1ccc(N2CS(=O)(=O)/C(=C/N(C)C)C2=O)cc1`?
PTEN del growth: 94; INS promoter inh: 18; L major viab: -4; bCat KO growth: 106; p97 ATPase inh: 4; ROMK hit retest: 0.082

How did O=C(CCl)Nc1nc(-c2ccco2)c(-c2ccco2)s1 do in these assays?
PTEN del growth: 79; INS promoter inh: 35; L major viab: 69*; ROMK primary: -4.2*; bCat KO growth: 92; p97 ATPase inh: 18*; p97 confirm: 42*; ROMK hit retest: 0.053*

Results for Cc1csc2nc3cc(C(N)=O)ccc3c(=O)n12 ?
ROMK hit retest: 0.08

How did O=[N+]([O-])c1ccc(C(O)C(CO)NC(=S)Nc2ccccc2)cc1 (centres undefined) do in these assays?
p97 ATPase inh: 16*; p97 confirm: 9

How did CCOP(=O)(c1ccccc1)C(O)c1ccccc1 (centres undefined) do in these assays?
PTEN del growth: 101; INS promoter inh: 3; L major viab: 0; ROMK primary: -0.076; bCat KO growth: 99; p97 ATPase inh: 3

How did Cc1nc2ccccc2n1CC(=O)NCCN1CCCC1 do in these assays?
PTEN del growth: 93; INS promoter inh: -80; L major viab: -2; bCat KO growth: 94; p97 ATPase inh: 35*; p97 confirm: 7

Results for COc1ccc(CCNC(=O)c2cc3ccccn3n2)c(OC)c1OC ?
PTEN del growth: 103; L major viab: 6; bCat KO growth: 101; p97 ATPase inh: -1

How did NS(=O)(=O)c1ccc(CCNS(=O)(=O)c2ccc(Cl)nc2)cc1 do in these assays?
p97 ATPase inh: -9

Results for CC(/C=N/NC(=O)c1cc(-c2ccncc2)nc2ccccc12)=C\c1ccco1 ?
PTEN del growth: 16; INS promoter inh: -9; L major viab: 89*; ROMK primary: 3.7*; bCat KO growth: 16; p97 ATPase inh: 2; Lmaj promast 1uM: 19; ROMK hit retest: 0.09

How did CCCCC(c1nnnn1CCOC)N1CCN(C)CC1 (centres undefined) do in these assays?
PTEN del growth: 96; INS promoter inh: -33; L major viab: -3; ROMK primary: 1.3; bCat KO growth: 95; p97 ATPase inh: 2

How did O=C(NN1C(=O)/C(=C/C=C/c2ccco2)SC1=S)c1ccccc1O do in these assays?
p97 ATPase inh: 55*; p97 confirm: 21*

Results for Cc1c(CCOC(=O)CC23CC4CC(CC(C4)C2)C3)sc[n+]1CC(=O)c1ccccc1 ?
L major viab: 91*; ROMK primary: -6.1*; p97 ATPase inh: 10; Lmaj promast 1uM: 23; ROMK hit retest: 0.047*

Results for COc1ccc(/C(C)=N/Nc2ncc(Cl)cc2Cl)c(O)c1 ?
PTEN del growth: 4; INS promoter inh: 29; L major viab: 14; ROMK primary: 0.68; bCat KO growth: 7; p97 ATPase inh: -4

How did O=C(OCc1ccccc1)C1=[N+]([O-])OC(C(=O)OCc2ccccc2)C1c1c[nH]c2ccccc12 (centres undefined) do in these assays?
PTEN del growth: 99; INS promoter inh: 18; L major viab: 1; bCat KO growth: 93; p97 ATPase inh: 28*; p97 confirm: 36*

What do the screens show for `Cc1ccc(NC(=O)CS(=O)(=O)c2cn(CC(=O)N3CCOCC3)c3ccccc23)cc1`?
INS promoter inh: -11; L major viab: -7; ROMK primary: 0.66; p97 ATPase inh: 1

How did O=C(c1ccccc1)c1c2c(cc3sc4ccccc4[n+]13)-c1cccc3cccc-2c13 do in these assays?
PTEN del growth: 2.3*; INS promoter inh: -233; L major viab: 100*; bCat KO growth: 2.1*; p97 ATPase inh: -3; Lmaj promast 1uM: 100*; ROMK hit retest: 0.045*

Results for O/N=C/c1cccnc1Sc1ccccc1 ?
INS promoter inh: 0; L major viab: 0; ROMK primary: -1.1; p97 ATPase inh: 3

What do the screens show for `CCOc1cc(NC(=S)NCC2CCCO2)c(OCC)cc1NC(=O)CC(C)C` (centres undefined)?
L major viab: 0; ROMK primary: 0.043; p97 ATPase inh: 1

What do the screens show for `CCC(=O)Nc1ccc(S(=O)(=O)NCCc2ccccc2)cc1`?
PTEN del growth: 91; INS promoter inh: -33; L major viab: 6; ROMK primary: -1.7; bCat KO growth: 92; p97 ATPase inh: 1

Results for N=C1/C(=C\c2coc3ccccc3c2=O)C(=O)N=C2SC(c3ccncc3)=NN12 ?
p97 ATPase inh: 32*; p97 confirm: 44*

Results for CC1=NN(c2nc(-c3ccc(Cl)cc3)cs2)C(=O)C1 ?
PTEN del growth: 92; L major viab: 35; ROMK primary: 0.17; bCat KO growth: 97; p97 ATPase inh: 16*; p97 confirm: 7

How did N#Cc1c(NCc2ccccc2)ccnc1NCc1cccnc1 do in these assays?
PTEN del growth: 43; INS promoter inh: 13; L major viab: 8; bCat KO growth: 29; p97 ATPase inh: 0; ROMK hit retest: 0.073

Results for O=S(=O)(Nc1cc2nc3ccccc3nc2n1Cc1ccccc1)c1ccc(Cl)cc1 ?
PTEN del growth: 76; L major viab: 8; bCat KO growth: 86; p97 ATPase inh: 31*; p97 confirm: 43*

How did CCOC(=O)C1=C(c2ccccc2)NC(N)=NC1c1ccc(OCc2ccc(C(=O)OC)cc2)cc1 (centres undefined) do in these assays?
p97 ATPase inh: 33*; p97 confirm: 35*; ROMK hit retest: 0.053*

How did Cc1cc(O)c(C=O)c2c1C(=O)Oc1c(CO)c(O)c3c(c1O2)C(O)OC3=O (centres undefined) do in these assays?
L major viab: -17; p97 ATPase inh: 64*; p97 confirm: 24*

What do the screens show for `CN(c1ccccc1)S(=O)(=O)c1cccc(NC(=O)c2ccncc2)c1`?
p97 ATPase inh: 2; ROMK hit retest: 0.081

High-throughput results (PubChem)
